Assay [1] can be described thus: small molecules captured by biotinylated probe aFSTL3 – biochemical, small-molecule microarray, fluorescence 635/667, stem cell growth factor project, primary screen (AID 1064).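 Also: measures binding of the biotinylated anti-FSTL3 antibody to printed compounds.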 Particulars: higher = more signal.
A short description of assay [2]: binders from COS7 lysate, DM2A8 probe, primary screen, torsin A project, cell lysate, small-molecule microarray, fluorescence 635/667 (AID 1065). Particulars: higher = more signal, COS7 lysate expressing mutant human TOR1A.
A short description of assay [3]: small molecules captured by biotinylated probe aFGF2 – biochemical, small-molecule microarray, fluorescence 635/667, stem cell growth factor project, primary screen (AID 1067).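 Also: measures binding of biotinylated aFGF2 protein to printed compounds on slides; z-score merges feature fluorescence and signal-to-noise across triplicate slides.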 Particulars: higher = more signal.
A short description of assay [4]: small molecules captured by biotinylated probe aFGF10 – biochemical, small-molecule microarray, fluorescence 635/667, stem cell growth factor project, primary screen (AID 1071).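 Also: score merges 667 nm spot intensity and signal to noise from triplicate slides.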 Conditions: higher = more signal.
Assay [5] addresses Neurogenic locus notch homolog protein 2 (Homo sapiens) (UniProt Q04721). Put plainly: small molecules binding Notch2 protein – biochemical, small-molecule microarray, 635 nm fluorescence, stem cell growth factors, primary screen (AID 1073). Particulars: higher = more signal.
The target in assay [6] is Pro-neuregulin-1, membrane-bound isoform (Homo sapiens) (UniProt Q02297). Put plainly: small molecules binding neuregulin-1 protein – biochemical, small-molecule microarray, fluorescence 635/667, psychiatric disease protein project, primary screen (AID 1075).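 Also: score combines 667 nm spot fluorescence with signal to noise.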 Particulars: NRG1 binding, 635 nm fluorescence, higher = more signal.
The subject of assay [7] is Neuregulin-1 EGF-like domain. Put plainly: small molecules binding NRG1 EGF domain – biochemical, small-molecule microarray, 635 nm fluorescence, primary screen (AID 1081).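 Also: binding of the protein to compounds printed on small-molecule microarray slides.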 Particulars: higher = more signal.
Assay [8] is described as follows: FRG1 expression reporter modulators in myotubes – cell-based, C2C12 myotubes, firefly/Renilla luciferase, luminescence, FRG1 inhibition for FSHD, primary screen (AID 1084). Conditions: FRG1 promoter luciferase, higher = more signal, called active from +8 up or from −8 down.
A short description of assay [9]: small molecules captured by biotinylated probe aFST – biochemical, small-molecule microarray, fluorescence 635/667, stem cell growth factor project, primary screen (AID 1086).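 Also: score merges 667 nm fluorescence with signal-to-noise of each printed compound spot.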 Conditions: higher = more signal.
A short description of assay [10]: binders of probe aHhip on microarray, primary screen, stem cell growth factor project, biochemical, small-molecule microarray, fluorescence 635/667 (AID 1087).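 Also: score merges spot fluorescence at 667nm with spot signal to noise ratio.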 Particulars: higher = more signal.
Assay [11] has as its system PRMT1 (protein arginine N-methyltransferase 1). Put plainly: small molecules binding arginine methyltransferase PRMT1 – biochemical, small-molecule microarray, 635 nm fluorescence, primary screen (AID 1088).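 Also: binding of Prmt1 protein to compounds spotted on small-molecule microarray slides.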 Conditions: higher = more signal.
Assay [12] is described as follows: growth effects on S. cerevisiae YJM789 – YJM789 clinical isolate, OD600, 24 h, basal, primary screen (AID 1089).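 Also: growth of clinical yeast isolate S. cerevisiae YJM 789 seeded 1000 cells per well; test concentration not given here.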 Particulars: higher = more signal, called active from +8 up or from −8 down.
A short description of assay [13]: S. pombe growth modifiers, basal conditions – strain 972, OD600, 24 h, no modulator, primary screen (AID 1090).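 Also: basal condition with compound alone and no growth modifier present; test concentration not given here.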 Particulars: S. pombe 972 growth, higher = more signal, called active from +8 up or from −8 down.
Assay [14] can be described thus: budding yeast growth modifiers under rapamycin – strain BY4716, OD600, 96 h, primary screen (AID 1091). Also: test concentration not given here. Particulars: S. cerevisiae BY4716 + rapamycin, higher = more signal, called active from +8 up or from −8 down.
The target of assay [15] is Torsin-1A-interacting protein 2 (Homo sapiens) (UniProt Q8NFQ8). Put plainly: small molecules binding lysate-expressed LULL1 – cell lysate, human LULL1 lysate, 635/667 nm fluorescence, primary screen (AID 1092).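 Also: probe is lysate of COS7 cells overexpressing human LULL1; score merges per-feature 667 nm fluorescence with signal-to-noise.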 Particulars: small-molecule microarray, hLULL1 lysate binding, 635 nm fluorescence; higher = more signal.
Assay [16] in a line: optical density change of DRC41 E. coli – strain DRC41, OD650, 24 h, E. coli filamentation project, primary screen (AID 1093).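 Also: MC1000 strain lacking acrAB efflux and sulA so SOS filamentation is blocked; test concentration not given here.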 Particulars: E. coli DRC41 growth, higher = more signal, called active from +8 up or from −8 down.
Assay [17] can be described thus: probe aLefty2 binding to arrayed compounds – biochemical, biotinylated probe, 635/667 nm fluorescence, primary screen (AID 1094).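 Also: score merges spot fluorescence near 667 nm with spot signal-to-noise ratio.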 Conditions: small-molecule microarray, higher = more signal.
For assay [18], the system named is Noggin (protein binding on small-molecule microarray). Put plainly: small molecules binding Noggin protein – biochemical, 635/667 nm fluorescence, primary screen (AID 1095).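 Also: score merges 667 nm feature fluorescence with signal to noise over triplicate slides.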 Particulars: 635 nm fluorescence, higher = more signal.
Assay [19] concerns the target Neurogenic locus notch homolog protein 3 (Homo sapiens) (UniProt Q9UM47). Put plainly: small molecules binding NOTCH3 protein – biochemical, 635/667 nm fluorescence, primary screen (AID 1096). Particulars: small-molecule microarray, 635 nm fluorescence, higher = more signal.
Assay [20] in a line: probe aEGFR binding to arrayed compounds – biochemical, biotinylated probe, 635/667 nm fluorescence, primary screen (AID 1097).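 Also: probe is a biotinylated anti-EGFR antibody binding compounds printed on slides; score combines fluorescence near 667 nm and signal to noise of each spot.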 Conditions: small-molecule microarray, higher = more signal.

Structures are written as SMILES. Activity calls are given as the source filed them.

Neurogenic locus notch homolog protein 3 (Homo sapiens), sequence (Q9UM47 whole entry, looked up): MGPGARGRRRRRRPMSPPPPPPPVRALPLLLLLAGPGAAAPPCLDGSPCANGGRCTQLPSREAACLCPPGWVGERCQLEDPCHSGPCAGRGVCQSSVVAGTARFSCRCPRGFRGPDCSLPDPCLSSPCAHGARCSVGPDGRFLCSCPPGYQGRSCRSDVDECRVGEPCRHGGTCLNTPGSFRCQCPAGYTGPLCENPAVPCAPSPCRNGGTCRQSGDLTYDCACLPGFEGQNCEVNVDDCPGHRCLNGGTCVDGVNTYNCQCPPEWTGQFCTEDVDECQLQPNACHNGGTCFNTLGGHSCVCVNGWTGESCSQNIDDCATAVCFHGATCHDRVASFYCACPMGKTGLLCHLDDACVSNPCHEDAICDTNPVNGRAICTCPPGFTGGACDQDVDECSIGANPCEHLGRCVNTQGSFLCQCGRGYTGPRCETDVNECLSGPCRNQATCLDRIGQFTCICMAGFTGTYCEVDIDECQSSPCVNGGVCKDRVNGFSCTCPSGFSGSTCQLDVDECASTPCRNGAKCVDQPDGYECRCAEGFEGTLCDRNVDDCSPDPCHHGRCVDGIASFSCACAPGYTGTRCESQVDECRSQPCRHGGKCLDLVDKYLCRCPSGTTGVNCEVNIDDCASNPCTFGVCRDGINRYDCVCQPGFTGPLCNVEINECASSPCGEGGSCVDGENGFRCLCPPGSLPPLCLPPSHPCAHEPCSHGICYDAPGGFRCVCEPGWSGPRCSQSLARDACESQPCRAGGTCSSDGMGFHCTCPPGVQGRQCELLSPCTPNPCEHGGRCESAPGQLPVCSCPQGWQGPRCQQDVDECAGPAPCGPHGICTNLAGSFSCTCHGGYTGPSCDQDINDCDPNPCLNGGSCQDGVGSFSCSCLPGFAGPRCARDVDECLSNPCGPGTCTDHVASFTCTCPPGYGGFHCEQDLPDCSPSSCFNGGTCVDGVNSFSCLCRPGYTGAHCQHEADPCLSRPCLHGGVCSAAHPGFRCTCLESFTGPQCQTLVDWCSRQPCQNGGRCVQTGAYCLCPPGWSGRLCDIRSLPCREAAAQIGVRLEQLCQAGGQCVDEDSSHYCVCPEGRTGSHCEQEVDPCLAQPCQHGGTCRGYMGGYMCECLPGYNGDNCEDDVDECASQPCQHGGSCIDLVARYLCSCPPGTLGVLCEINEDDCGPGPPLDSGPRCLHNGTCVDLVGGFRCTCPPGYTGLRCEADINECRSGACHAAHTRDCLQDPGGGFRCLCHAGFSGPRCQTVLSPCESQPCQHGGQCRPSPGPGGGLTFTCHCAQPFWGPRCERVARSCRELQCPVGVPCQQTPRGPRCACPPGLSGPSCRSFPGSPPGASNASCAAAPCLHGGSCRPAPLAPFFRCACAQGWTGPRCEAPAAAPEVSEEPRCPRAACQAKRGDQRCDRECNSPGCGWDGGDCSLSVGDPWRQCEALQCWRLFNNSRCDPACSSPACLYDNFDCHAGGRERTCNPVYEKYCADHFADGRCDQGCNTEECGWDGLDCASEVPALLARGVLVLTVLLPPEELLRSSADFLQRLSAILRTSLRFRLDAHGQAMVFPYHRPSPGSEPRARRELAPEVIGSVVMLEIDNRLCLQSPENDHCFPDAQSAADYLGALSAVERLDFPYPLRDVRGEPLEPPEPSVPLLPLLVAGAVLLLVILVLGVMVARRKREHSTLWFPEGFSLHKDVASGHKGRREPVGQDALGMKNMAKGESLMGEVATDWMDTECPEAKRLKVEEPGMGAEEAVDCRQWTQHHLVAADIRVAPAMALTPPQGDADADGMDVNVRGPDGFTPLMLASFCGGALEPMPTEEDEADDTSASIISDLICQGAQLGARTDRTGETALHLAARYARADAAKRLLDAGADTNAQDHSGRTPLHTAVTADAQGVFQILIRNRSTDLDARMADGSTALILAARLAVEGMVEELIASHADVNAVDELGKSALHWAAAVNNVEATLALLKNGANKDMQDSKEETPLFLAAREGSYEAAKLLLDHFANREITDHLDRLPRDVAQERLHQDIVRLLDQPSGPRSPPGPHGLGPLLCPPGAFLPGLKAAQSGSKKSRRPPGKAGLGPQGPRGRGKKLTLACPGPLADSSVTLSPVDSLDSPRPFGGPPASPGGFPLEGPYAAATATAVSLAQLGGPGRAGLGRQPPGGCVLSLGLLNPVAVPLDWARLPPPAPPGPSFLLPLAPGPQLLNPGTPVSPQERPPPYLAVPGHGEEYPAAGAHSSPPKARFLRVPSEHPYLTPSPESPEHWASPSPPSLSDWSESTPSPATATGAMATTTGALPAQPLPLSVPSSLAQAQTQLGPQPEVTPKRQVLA
Neurogenic locus notch homolog protein 2 (Homo sapiens), sequence (Q04721 whole entry, looked up, canonical isoform): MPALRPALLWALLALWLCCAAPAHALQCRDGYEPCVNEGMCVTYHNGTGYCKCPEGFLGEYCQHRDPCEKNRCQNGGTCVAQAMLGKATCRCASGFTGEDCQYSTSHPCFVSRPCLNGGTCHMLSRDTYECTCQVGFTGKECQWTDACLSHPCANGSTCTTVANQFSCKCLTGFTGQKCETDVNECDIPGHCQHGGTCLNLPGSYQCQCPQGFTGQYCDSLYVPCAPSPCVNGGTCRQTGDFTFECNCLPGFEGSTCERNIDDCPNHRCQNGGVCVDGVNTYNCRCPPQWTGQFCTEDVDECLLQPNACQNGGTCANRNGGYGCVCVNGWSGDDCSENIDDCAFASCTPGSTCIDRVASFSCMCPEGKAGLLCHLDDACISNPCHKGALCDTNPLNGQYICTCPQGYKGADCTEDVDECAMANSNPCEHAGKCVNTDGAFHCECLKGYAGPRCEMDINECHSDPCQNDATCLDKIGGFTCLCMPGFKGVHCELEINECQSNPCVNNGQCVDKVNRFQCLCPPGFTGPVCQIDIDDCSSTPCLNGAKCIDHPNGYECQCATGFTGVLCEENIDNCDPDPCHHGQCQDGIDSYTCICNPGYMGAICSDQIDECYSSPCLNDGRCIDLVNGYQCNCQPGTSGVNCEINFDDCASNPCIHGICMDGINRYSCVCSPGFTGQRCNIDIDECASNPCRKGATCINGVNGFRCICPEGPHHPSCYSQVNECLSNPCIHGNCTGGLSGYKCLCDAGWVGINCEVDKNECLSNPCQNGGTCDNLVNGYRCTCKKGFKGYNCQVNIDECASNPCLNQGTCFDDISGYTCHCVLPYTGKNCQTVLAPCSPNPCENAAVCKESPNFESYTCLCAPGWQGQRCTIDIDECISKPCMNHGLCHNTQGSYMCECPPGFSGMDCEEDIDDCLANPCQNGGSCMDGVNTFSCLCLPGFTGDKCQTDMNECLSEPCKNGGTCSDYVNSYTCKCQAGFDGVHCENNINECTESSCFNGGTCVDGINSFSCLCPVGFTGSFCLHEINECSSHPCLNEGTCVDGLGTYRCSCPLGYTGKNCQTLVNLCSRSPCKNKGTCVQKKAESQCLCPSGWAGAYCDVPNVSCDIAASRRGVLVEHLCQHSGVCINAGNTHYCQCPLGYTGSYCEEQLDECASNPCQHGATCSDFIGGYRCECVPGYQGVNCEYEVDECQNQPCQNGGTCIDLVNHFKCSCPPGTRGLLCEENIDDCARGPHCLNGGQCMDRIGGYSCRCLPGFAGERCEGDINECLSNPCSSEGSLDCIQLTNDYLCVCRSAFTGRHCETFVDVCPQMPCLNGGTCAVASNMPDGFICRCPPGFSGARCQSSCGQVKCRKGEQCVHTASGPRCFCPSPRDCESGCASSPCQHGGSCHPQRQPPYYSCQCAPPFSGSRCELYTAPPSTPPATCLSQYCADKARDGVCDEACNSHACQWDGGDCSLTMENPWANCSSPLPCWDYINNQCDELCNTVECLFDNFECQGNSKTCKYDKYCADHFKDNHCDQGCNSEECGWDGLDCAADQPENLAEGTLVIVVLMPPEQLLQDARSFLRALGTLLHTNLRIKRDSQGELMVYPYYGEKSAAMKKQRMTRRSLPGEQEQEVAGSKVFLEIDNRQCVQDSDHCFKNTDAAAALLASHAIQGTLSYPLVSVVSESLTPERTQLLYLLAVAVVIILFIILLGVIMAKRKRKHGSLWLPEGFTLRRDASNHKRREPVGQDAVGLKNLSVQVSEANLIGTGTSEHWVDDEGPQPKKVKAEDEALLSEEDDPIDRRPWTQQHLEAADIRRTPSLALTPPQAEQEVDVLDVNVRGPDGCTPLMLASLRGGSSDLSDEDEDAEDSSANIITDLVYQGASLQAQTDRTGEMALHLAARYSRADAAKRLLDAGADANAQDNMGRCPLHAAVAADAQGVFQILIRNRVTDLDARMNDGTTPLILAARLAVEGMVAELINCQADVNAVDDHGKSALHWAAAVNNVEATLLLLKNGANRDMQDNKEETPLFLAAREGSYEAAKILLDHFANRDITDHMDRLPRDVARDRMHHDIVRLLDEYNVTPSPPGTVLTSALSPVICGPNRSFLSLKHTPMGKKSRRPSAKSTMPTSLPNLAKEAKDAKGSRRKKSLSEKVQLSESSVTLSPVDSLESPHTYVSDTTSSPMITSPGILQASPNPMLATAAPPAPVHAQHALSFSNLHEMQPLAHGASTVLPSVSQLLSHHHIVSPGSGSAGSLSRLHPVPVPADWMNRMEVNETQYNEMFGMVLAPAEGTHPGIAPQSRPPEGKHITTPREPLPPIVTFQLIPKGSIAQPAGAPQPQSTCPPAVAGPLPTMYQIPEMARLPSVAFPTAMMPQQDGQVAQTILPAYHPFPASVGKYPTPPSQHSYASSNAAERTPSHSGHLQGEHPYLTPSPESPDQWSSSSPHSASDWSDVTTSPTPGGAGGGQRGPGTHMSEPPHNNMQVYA

Consider `N#Cc1ccc(NN2C(C(O)C3CC=CCC3)C=CC3C(=O)N(c4ccccc4)C(=O)C32)cc1` (stereo not given), for which the composite z-score in assay [1] was 0.076; in [2], -0.902; in assay [3] it was -0.073; in [4] it was 0.39; in assay [5] it was 1.5; in [6] it was 1.89. In addition, the composite z-score in assay [7] was 1.29; in assay [9], 1.28; in assay [10] it was -0.0427; in [11], 0.995; in assay [15], 3.5; in assay [17], -0.0873. Further, the figures for the composite z-score in assay [18], in assay [19] and in assay [20] were 0.179, 1.1 and 0.0149, respectively. The z-score was 0.474 (inactive) in assay [8]; 0.609 (inactive) in assay [12]; 0.773 (inactive) in assay [13]; 1.99 (inactive) in assay [14]; -0.645 (inactive) in assay [16].

Take `COCCCNC(=O)[C@@]1(CCS(=O)(=O)c2ccccc2)COC(c2ccc(OCCCO)cc2)=N1`: the composite z-score in [1] was 1.79; in assay [2] it was 1.68; in assay [3], 0.0177; in [4], 0.529; in assay [5], 0.874; in [6], 2.3. Further, the composite z-score in assay [7] is 1.28; in assay [9], 1.1; in [10], -0.0296; in assay [11], 1.36; in [15] it was 3.67; in [17], 0.472. In addition, the composite z-score in assay [18] came to 0.878; in [19] it was 0.56; in [20], 0.195. Further, the z-score in [8] was -1.24 (inactive); in assay [12], 0.134 (inactive); in assay [13], -0.0454 (inactive); in [14], -0.403 (inactive); in assay [16], 1.52 (inactive).

For the molecule `CC1CC/C=C\[C@H]2OC34C=CCN(C(C)(C)C)C(=O)[C@H]3N(CCCO)C(=O)[C@@H]4C2C(=O)O1` (stereo not given in full), the composite z-score in assay [1] was 0.142; in assay [2] it was -0.0052; in [3], -0.0063; in assay [4] it was 0.716; in assay [5], -0.858; in assay [6], 0.647. Further, the composite z-score was 1.28 in [7]; 0.182 in assay [9]; -0.169 in assay [10]; -0.672 in [11]; 1.86 in [15]; -0.214 in assay [17]. For the same molecule, the composite z-score in assay [18] is -0.556; in assay [19], -0.281; in [20] it was -0.249. The z-score is -0.281 (inactive) in [8]; 0.884 (inactive) in [12]; 0.743 (inactive) in assay [13]; 1.14 (inactive) in assay [14]; 0.545 (inactive) in assay [16].

`CCOC(=O)C1=CC[C@@H](c2ccc(OC)cc2)N(S(=O)(=O)c2ccc(C)cc2)[C@H]1CC`: the composite z-score in assay [1] was -0.295; in assay [2] it was 0.495; in [3], -0.067; in assay [4] it was 0.398; in assay [5], 1.66; in [6], 1.13. The composite z-score in assay [7] was 1.11; in assay [9] it was 1.14; in [10], -0.0645; in assay [11], 1.56; in assay [15], 3.05; in assay [17], 0.0319. Further, the composite z-score in [18] is 0.0635; in [19] it was 1.08; in assay [20], -0.0157. Further, the z-score in assay [8] was -3.47 (inactive); in assay [12], -1.48 (inactive); in assay [13] it was 0.971 (inactive); in [14], 0.879 (inactive); in assay [16], 0.66 (inactive).

Take `O=C(O)[C@H](Cc1ccccc1)n1cc(C2(O)CCCCC2)nn1`: the composite z-score in assay [1] was -0.44; in [2] it was 0.444; in [3], -0.103; in [4], 0.262; in [5], -0.0666; in assay [6], 0.0741. Further, the composite z-score in [7] was 0.993; in assay [9] it was 0.163; in [10], -0.0645; in assay [11], 0.499; in assay [15] it was 1.71; in assay [17] it was -0.137. The composite z-score in assay [18] is 0.392; in assay [19], 0.541; in [20], -0.0211. The z-score in [8] was 1.64 (inactive); in assay [12] it was -0.418 (inactive); in assay [13], 0.255 (inactive); in assay [14], -0.444 (inactive); in assay [16], -1.15 (inactive).

For `C=CC[C@@]12N=C(c3ccc(OCCCO)cc3)O[C@@H]1c1ccccc1N(CCC)C2=O`, the composite z-score in assay [1] was 0.953; in [2], -0.0868; in [3], 0.0528; in assay [4], 0.288; in assay [5], 0.381; in assay [6], 0.984. Moreover, the composite z-score in assay [7] is 1.21; in [9], 0.298; in assay [10], -0.0645; in assay [11], 1.55; in [15], 3.12; in assay [17], 0.219. In addition, the values for the composite z-score in [18], in assay [19] and in assay [20] were 0.916, 1.07 and -0.108, respectively. In addition, the z-score in assay [8] is 2.39 (inactive); in [12] it was -1.01 (inactive); in assay [13] it was -2.42 (inactive); in [14] it was -0.71 (inactive); in [16], 1.34 (inactive).

For `O=C(NC1CC1)[C@@H]1c2ccccc2C(=O)N(Cc2ccc(OC(F)(F)F)cc2)[C@H]1c1ccc(CO)cc1`, the composite z-score in [1] was 0.0273; in assay [2], 0.314; in assay [3], -0.0418; in assay [4], -0.0789; in [5], 0.354; in assay [6] it was 1.38. Further, the composite z-score in assay [7] is 0.793; in [9], 0.0427; in assay [10], -0.0994; in [11] it was 0.696; in [15], 1.76; in assay [17], -0.0943. Also, the composite z-score in assay [18] was 0.818; in assay [19] it was 0.377; in assay [20], -0.0679. Also, the z-score was -0.859 (inactive) in [8]; -0.112 (inactive) in [12]; -0.636 (inactive) in assay [13]; -1.51 (inactive) in [14]; 0.577 (inactive) in [16].

Regarding `O=C1N(Cc2ccccc2)c2ccccc2C[C@@]12COC(c1ccc(OCCCO)cc1)=N2`, the composite z-score was 0.689 in [1]; 0.445 in [2]; -0.0592 in assay [3]; 0.979 in [4]; 0.984 in assay [5]; 1 in [6]. In addition, the composite z-score in assay [7] is 1.23; in [9] it was 0.361; in assay [10], -0.0237; in assay [11], 1.56; in assay [15], 3; in assay [17], 0.249. Moreover, the composite z-score in assay [18] was 1.07; in [19], 0.944; in [20] it was -0.0238. The z-score in assay [8] is -1.14 (inactive); in [12], -0.91 (inactive); in assay [13] it was -1.56 (inactive); in assay [14] it was 2.83 (inactive); in [16], 1.54 (inactive).

Turning to `COc1ccc(NN2C(C(O)c3ccc(I)cc3)C=CC3C(=O)N(C4CCCCC4)C(=O)C32)cc1` (stereo not given), the composite z-score in assay [1] is 0.0109; in assay [2] it was 0.813; in assay [3], -0.0024; in assay [4] it was 0.896; in assay [5] it was 1.39; in assay [6], 1.02. For the same molecule, the composite z-score in assay [7] amounted to 1.04; in assay [9], 1.61; in assay [10] it was 0.245; in assay [11], 1.55; in [15], 3.04; in [17], 0.109. Also, the composite z-score in assay [18] amounted to 0.715; in [19], 1.03; in [20], 0.257. Besides, the z-score in [8] is -0.21 (inactive); in [12], 0.147 (inactive); in [13], 1.26 (inactive); in assay [14], 0.801 (inactive); in assay [16], -0.0155 (inactive).

The record behind these values is PubChem BioAssay.
